# Source: PubChem BioAssay (NCATS)
# Results filed as inconclusive are left out. Entries that show only a call come without a potency. Values without a mark were called inactive. Active and inactive are the calls of the source. Calls come from the whole dose curve; as a rule, active = well fitted curve in the direction sought with a large enough effect; inconclusive = small, poorly fitted or top-dose-only effect, or another doubt; inactive = no such curve, though single readings can be large; an effect the other way counts as inactive or inconclusive.
# Assays:
# [1] = molecular target: ATP-dependent 6-phosphofructokinase (Trypanosoma brucei brucei) (UniProt O15648); test: qHTS Assay to Find Inhibitors of T. brucei phosphofructokinase: hit validation (AID 492961);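 note: luminescence reports ADP formed as PFK phosphorylates fructose-6-phosphate with ATP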
# In short: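 Measures ADP output of PFK (1.25 nM) at 0.1 mM ATP, 0.5 mM F6P, pH 8.0 TEA buffer with 5 mM MgCl2. No-enzyme wells define full inhibition; uninhibited enzyme wells define zero.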
# [2] = molecular target: Ubiquitin carboxyl-terminal hydrolase 1 (Homo sapiens) (UniProt O94782); test: Inhibitors of USP1/UAF1: Pilot qHTS (AID 504865);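 note: rhodamine fluorescence freed from ubiquitin-rhodamine substrate followed over time; top concentration of the series differs between compounds; nearly all actives have a fitted effect of over 35% in size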
# In short: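 Enzyme-free wells gave the negative control, while test wells held 1nM USP1/UAF1 preincubated with compound for 15 min at room temperature. Ub-Rho at 150nM final started the reaction, and fluorescence at 480/540 nm was recorded kinetically.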
# [3] = molecular target: Luciferin 4-monooxygenase (Photinus pyralis) (UniProt P08659); test: Biochemical firefly luciferase enzyme assay for NPC (AID 624030);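 note: purified P. pyralis luciferase at 10 nM with luciferin and ATP substrate; nearly all actives have a fitted effect of over 70% in size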
# In short: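 Direct inhibition of firefly luciferase enzyme (10 nM final, 50 mM Tris Acetate) assessed by luminescence within 5 minutes. Percent activity scaled between DMSO and PTC124 positive control, with concentration-effect curves classified by fit quality and response.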
# [4] = qHTS profiling for inhibitors of Plasmodium falciparum proliferation (AID 504749); note: potency is the fitted concentration of half-maximal effect; for all read-outs here: nearly all actives have a fitted effect of over 60% in size; conditions: P. falciparum in erythrocytes, SYBR Green DNA, 72 h; for activity, negative = inhibition: at 28.7 µM (top of the series)
# In short: (§1)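 Infected RBCs, 0.3% parasitemia/2.5% Hct final; cpd 72 h, 37 C, 5% CO2; lysis buffer with saponin/triton/SYBR Green I, o/n RT dark; FI 485/535; norm. to artemisinin (0.29 uM) and DMSO.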
# ATS189 = test: as above; conditions: P. falciparum in erythrocytes, SYBR Green DNA, 72 h; series mostly up to 28.7 µM
# In short: as §1
# C2A = test: as above; conditions: P. falciparum in erythrocytes, SYBR Green DNA, 72 h; series mostly up to 28.7 µM
# In short: as §1
# CP191 = test: as above; conditions: P. falciparum in erythrocytes, SYBR Green DNA, 72 h; series mostly up to 28.7 µM
# In short: as §1
# CP192 = test: as above; conditions: P. falciparum in erythrocytes, SYBR Green DNA, 72 h; series mostly up to 28.7 µM
# In short: as §1
# CP201 = test: as above; conditions: P. falciparum in erythrocytes, SYBR Green DNA, 72 h; series mostly up to 28.7 µM
# In short: as §1
# CP215 = test: as above; conditions: P. falciparum in erythrocytes, SYBR Green DNA, 72 h; series mostly up to 28.7 µM
# In short: as §1
# CP237 = test: as above; conditions: P. falciparum in erythrocytes, SYBR Green DNA, 72 h; series mostly up to 28.7 µM
# In short: as §1
# CP238 = test: as above; conditions: P. falciparum in erythrocytes, SYBR Green DNA, 72 h; series mostly up to 28.7 µM
# In short: as §1
# CP268 = test: as above; conditions: P. falciparum in erythrocytes, SYBR Green DNA, 72 h; series mostly up to 28.7 µM
# In short: as §1
# CP269 = test: as above; conditions: P. falciparum in erythrocytes, SYBR Green DNA, 72 h; series mostly up to 28.7 µM
# In short: as §1
# CP286 = test: as above; conditions: P. falciparum in erythrocytes, SYBR Green DNA, 72 h; series mostly up to 28.7 µM
# In short: as §1
# CP325 = test: as above; conditions: P. falciparum in erythrocytes, SYBR Green DNA, 72 h; series mostly up to 28.7 µM
# In short: as §1
# CP329 = test: as above; conditions: P. falciparum in erythrocytes, SYBR Green DNA, 72 h; series mostly up to 28.7 µM
# In short: as §1
# FAB9 = test: as above; conditions: P. falciparum in erythrocytes, SYBR Green DNA, 72 h; series mostly up to 28.7 µM
# In short: as §1
# JCK = test: as above; conditions: P. falciparum in erythrocytes, SYBR Green DNA, 72 h; series mostly up to 28.7 µM
# In short: as §1
# PC49 = test: as above; conditions: P. falciparum in erythrocytes, SYBR Green DNA, 72 h; series mostly up to 28.7 µM
# In short: as §1
# Luciferin 4-monooxygenase (Photinus pyralis), sequence (P08659 whole entry, looked up): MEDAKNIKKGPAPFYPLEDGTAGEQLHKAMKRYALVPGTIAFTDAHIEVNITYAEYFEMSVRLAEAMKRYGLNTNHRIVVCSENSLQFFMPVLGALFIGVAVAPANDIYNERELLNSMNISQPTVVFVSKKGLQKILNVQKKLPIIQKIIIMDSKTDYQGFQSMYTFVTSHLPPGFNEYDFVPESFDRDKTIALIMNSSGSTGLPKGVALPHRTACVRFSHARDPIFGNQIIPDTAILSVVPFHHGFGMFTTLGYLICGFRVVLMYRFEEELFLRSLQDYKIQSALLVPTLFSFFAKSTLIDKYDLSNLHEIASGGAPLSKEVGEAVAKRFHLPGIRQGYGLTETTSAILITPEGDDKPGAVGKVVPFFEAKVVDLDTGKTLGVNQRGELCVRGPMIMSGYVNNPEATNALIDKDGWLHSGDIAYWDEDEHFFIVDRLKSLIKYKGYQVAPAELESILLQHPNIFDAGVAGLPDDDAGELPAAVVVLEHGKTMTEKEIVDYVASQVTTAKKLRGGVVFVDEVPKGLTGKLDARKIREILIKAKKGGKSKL
# ATP-dependent 6-phosphofructokinase (Trypanosoma brucei brucei), sequence (O15648 whole entry, looked up): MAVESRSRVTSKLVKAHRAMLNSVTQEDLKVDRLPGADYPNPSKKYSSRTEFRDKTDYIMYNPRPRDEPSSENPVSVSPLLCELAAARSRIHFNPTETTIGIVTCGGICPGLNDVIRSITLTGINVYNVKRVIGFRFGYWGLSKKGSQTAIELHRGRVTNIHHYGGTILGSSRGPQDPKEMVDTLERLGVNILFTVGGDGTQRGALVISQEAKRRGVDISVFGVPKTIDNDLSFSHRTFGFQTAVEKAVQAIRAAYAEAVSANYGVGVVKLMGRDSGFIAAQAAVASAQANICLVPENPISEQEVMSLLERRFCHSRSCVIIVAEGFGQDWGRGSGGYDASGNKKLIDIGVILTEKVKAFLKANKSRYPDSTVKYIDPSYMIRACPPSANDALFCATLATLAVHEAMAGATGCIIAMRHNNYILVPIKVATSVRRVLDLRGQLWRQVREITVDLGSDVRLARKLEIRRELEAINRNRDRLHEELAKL
# Ubiquitin carboxyl-terminal hydrolase 1 (Homo sapiens), sequence (O94782 whole entry, looked up): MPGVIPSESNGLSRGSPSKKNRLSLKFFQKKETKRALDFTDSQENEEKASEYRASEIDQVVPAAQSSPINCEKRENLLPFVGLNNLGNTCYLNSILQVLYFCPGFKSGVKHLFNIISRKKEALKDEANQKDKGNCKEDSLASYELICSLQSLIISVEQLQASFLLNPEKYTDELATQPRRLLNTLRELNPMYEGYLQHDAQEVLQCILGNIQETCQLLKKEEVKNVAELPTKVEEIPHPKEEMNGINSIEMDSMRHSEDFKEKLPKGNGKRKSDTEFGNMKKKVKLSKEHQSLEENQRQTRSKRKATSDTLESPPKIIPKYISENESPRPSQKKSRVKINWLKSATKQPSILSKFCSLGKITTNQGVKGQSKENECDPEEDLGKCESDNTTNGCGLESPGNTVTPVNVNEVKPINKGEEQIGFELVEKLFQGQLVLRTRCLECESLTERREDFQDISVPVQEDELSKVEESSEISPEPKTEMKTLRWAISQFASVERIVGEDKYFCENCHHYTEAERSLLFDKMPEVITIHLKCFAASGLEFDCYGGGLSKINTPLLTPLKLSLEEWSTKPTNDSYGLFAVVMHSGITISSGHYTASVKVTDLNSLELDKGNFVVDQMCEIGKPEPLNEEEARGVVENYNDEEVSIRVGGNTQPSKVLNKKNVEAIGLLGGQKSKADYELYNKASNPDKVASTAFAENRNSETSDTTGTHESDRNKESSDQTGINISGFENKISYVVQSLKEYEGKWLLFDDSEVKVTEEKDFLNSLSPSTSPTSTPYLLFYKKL
structure (smiles),measurement,setting,value
CC(=O)[C@H]1CC[C@H]2C3CC[C@H]4C[C@H](O)CC[C@]4(C)C3CC[C@]12C (some centres not stated),outcome,[1],inactive
same,Potency,[2],inactive
same,Potency,[3],inactive
same,"activity, negative = inhibition",[4]; parasite line A,-11.3%
same,"activity, negative = inhibition",[4]; parasite line B,2.02%
same,Potency,ATS189,inactive
same,Potency,C2A,inactive
same,Potency,CP191,inactive
same,Potency,CP192,inactive
same,Potency,CP201,inactive
same,Potency,CP215,inactive
same,Potency,CP237,inactive
same,Potency,CP238,inactive
same,Potency,CP268,inactive
same,Potency,CP269,inactive
same,Potency,CP286,inactive
same,Potency,CP325,inactive
same,Potency,CP329,inactive
same,Potency,FAB9,inactive
same,Potency,JCK,inactive
same,Potency,PC49,inactive
COC(C(=O)C(O)C(C)O)C1Cc2cc3cc(OC4CC(OC5CC(O)C(OC)C(C)O5)C(OC(C)=O)C(C)O4)c(C)c(O)c3c(O)c2C(=O)C1OC1CC(OC2CC(OC3CC(C)(O)C(OC(C)=O)C(C)O3)C(O)C(C)O2)C(O)C(C)O1 (configuration not stated),outcome,[1],inactive
same,Potency,[3],inactive
same,Potency,[4]; parasite line A,708 nM (active)
same,Potency,[4]; parasite line B,1410 nM (active)
same,Potency,ATS189,1410 nM (active)
same,Potency,C2A,1780 nM (active)
same,Potency,CP191,1780 nM (active)
same,Potency,CP192,4260 nM (active)
same,Potency,CP201,15100 nM (active)
same,Potency,CP215,4260 nM (active)
same,Potency,CP237,89.1 nM (active)
same,Potency,CP238,1260 nM (active)
same,Potency,CP268,1900 nM (active)
same,Potency,CP269,1900 nM (active)
same,Potency,CP286,100 nM (active)
same,Potency,CP325,3380 nM (active)
same,Potency,CP329,3380 nM (active)
same,Potency,FAB9,2000 nM (active)
same,Potency,JCK,3980 nM (active)
same,Potency,PC49,2820 nM (active)
CC1CC[C@@]2(NC1)OC1CC3C4CC[C@@H]5CC(O)CC[C@@]5(C)C4CC[C@]3(C)C1C2C (some centres not stated),outcome,[1],inactive
same,Potency,[3],inactive
same,Potency,ATS189,inactive
same,Potency,C2A,inactive
same,Potency,CP191,inactive
same,Potency,CP192,inactive
same,Potency,CP201,inactive
same,Potency,CP215,inactive
same,Potency,CP237,inactive
same,Potency,CP238,inactive
same,Potency,CP268,inactive
same,Potency,CP269,inactive
same,Potency,CP286,inactive
same,Potency,CP325,inactive
same,Potency,CP329,inactive
same,Potency,FAB9,inactive
same,Potency,JCK,inactive
same,Potency,PC49,inactive
C#CCN1CC(=O)N(COC(=O)[C@@H]2[C@@H](C=C(C)C)C2(C)C)C1=O,outcome,[1],inactive
same,Potency,[3],inactive
same,"activity, negative = inhibition",[4]; parasite line A,4.89%
same,"activity, negative = inhibition",[4]; parasite line B,10.9%
same,Potency,ATS189,inactive
same,Potency,C2A,inactive
same,Potency,CP191,inactive
same,Potency,CP192,inactive
same,Potency,CP201,inactive
same,Potency,CP237,inactive
same,Potency,CP238,inactive
same,Potency,CP268,inactive
same,Potency,CP269,inactive
same,Potency,CP286,inactive
same,Potency,CP325,inactive
same,Potency,CP329,inactive
same,Potency,FAB9,inactive
same,Potency,JCK,inactive
same,Potency,PC49,inactive
CCCCCCC(=O)O[C@H]1CC[C@H]2[C@@H]3CCC4CC(=O)C=C(C)[C@]4(C)[C@H]3CC[C@]12C (some centres not stated),outcome,[1],inactive
same,Potency,[3],inactive
same,"activity, negative = inhibition",[4]; parasite line A,-7.1%
same,"activity, negative = inhibition",[4]; parasite line B,-5.28%
same,Potency,ATS189,inactive
same,Potency,C2A,inactive
same,Potency,CP191,inactive
same,Potency,CP192,inactive
same,Potency,CP201,inactive
same,Potency,CP215,inactive
same,Potency,CP238,inactive
same,Potency,CP268,inactive
same,Potency,CP269,inactive
same,Potency,CP286,11200 nM (active)
same,Potency,CP325,inactive
same,Potency,CP329,inactive
same,Potency,FAB9,inactive
same,Potency,JCK,inactive
same,Potency,PC49,inactive
CCN(CC)C(=O)N[C@@H]1C=C2c3cccc4[nH]cc(c34)C[C@H]2N(C)C1,outcome,[1],inactive
same,Potency,[2],inactive
same,Potency,[3],inactive
same,"activity, negative = inhibition",[4]; parasite line A,-22.6%
same,Potency,CP192,inactive
same,Potency,CP201,inactive
same,Potency,CP215,inactive
same,Potency,CP325,inactive
same,Potency,FAB9,inactive
same,Potency,PC49,inactive
O=[N+]([O-])OC1CO[C@H]2C(O[N+](=O)[O-])COC12 (some centres not stated),outcome,[1],inactive
same,Potency,[2],inactive
same,Potency,[3],inactive
same,"activity, negative = inhibition",[4]; parasite line A,-2.15%
same,"activity, negative = inhibition",[4]; parasite line B,1.56%
same,Potency,ATS189,inactive
same,Potency,C2A,inactive
same,Potency,CP191,inactive
same,Potency,CP192,inactive
same,Potency,CP201,inactive
same,Potency,CP237,inactive
same,Potency,CP238,inactive
same,Potency,CP268,inactive
same,Potency,CP269,inactive
same,Potency,CP286,inactive
same,Potency,CP325,inactive
same,Potency,CP329,inactive
same,Potency,FAB9,inactive
same,Potency,JCK,inactive
same,Potency,PC49,inactive
